Screening results deposited in PubChem by The Scripps Research Institute Molecular Screening Center.
In the library only some 2.4% were active in any assay of this set; here they are far more common.
CHO-K1 Ca antag – M1 antagonist counterscreen hit in parental CHO-K1 cells; inhibition, % at 3 µM; ATP-induced calcium, Fluo-8 fluorescence; 360,000 compounds, 0.6% hits;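 active = inhibition above a per-plate cutoff, the plate's mean sample inhibition plus 3 SD, cut at about 24% in these data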;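 note: 0% = DMSO plus EC80 ATP and 100% = DMSO alone without ATP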
CHRM1 antagonist – antagonists of human M1 muscarinic receptor; P11229; CHO-K1 hM1, Fluo-8 calcium fluorescence, ACh EC80 antagonist; inhibition, % at 3 µM; 360,000 compounds, 1.3% hits; AID 588852;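 active = percent inhibition above its own plate's cutoff, namely the mean of that plate's compound wells plus 3 SD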;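 note: peak over basal fluorescence ratio during 140 s after agonist addition; 0% = ACh EC80 plus DMSO and 100% = DMSO alone without agonist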
Target sequence (P11229 whole entry, looked up): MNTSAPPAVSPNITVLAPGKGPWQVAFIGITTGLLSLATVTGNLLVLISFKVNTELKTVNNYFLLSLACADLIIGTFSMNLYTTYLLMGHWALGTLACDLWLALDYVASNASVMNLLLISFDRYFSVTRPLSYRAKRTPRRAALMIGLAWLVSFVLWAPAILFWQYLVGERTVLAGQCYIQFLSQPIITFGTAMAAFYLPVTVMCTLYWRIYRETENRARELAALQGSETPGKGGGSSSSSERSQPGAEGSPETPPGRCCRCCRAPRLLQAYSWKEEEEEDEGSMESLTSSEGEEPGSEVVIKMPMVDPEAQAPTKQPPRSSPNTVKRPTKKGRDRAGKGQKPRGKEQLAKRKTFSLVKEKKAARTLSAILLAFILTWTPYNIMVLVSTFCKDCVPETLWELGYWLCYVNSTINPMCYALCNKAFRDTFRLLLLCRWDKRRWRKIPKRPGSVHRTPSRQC
M1 PAM parental – nonselective activator or artifact in parental CHO-K1 calcium assay. ATP EC20, Fluo-8 calcium fluorescence; 0% at ATP EC20, 100% at ATP max. activation, % at 3 µM. 360,000 compounds, 0.02% hits. AID 602247;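 active = activation above the run cutoff, the mean activation of all test compounds plus 3 SD, cut at about 40% in these data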;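 note: peak over basal fluorescence ratio in a 140 s read after ATP addition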
M1 ag parental – nonselective activator or artifact in parental CHO-K1 cells | Fluo-8 calcium fluorescence; scaled to maximal ATP response, vehicle zero | activation, % at 3 µM | 360,000 compounds, 0.48% hits; in the data active = activation above about 15%;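 note: untransfected CHO-K1 host cells lacking M1 receptor as counterscreen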
M1 PAM – potentiates human M1 receptor response to acetylcholine | P11229 | CHO-K1 hM1, Fluo-8 calcium fluorescence, ACh EC20; 0% = ACh EC20, 100% = maximal ACh | activation, % at 3 µM | 360,000 compounds, 0.088% hits | AID 588819; in the data active = activation above about 19%, passing the limit was not always enough
CHRM1 agonist – human M1 muscarinic receptor agonism | P11229 | CHO-K1 hM1, Fluo-8 calcium fluorescence, agonist mode; 0% DMSO, 100% acetylcholine EC100 | activation, % at 3 µM | 360,000 compounds, 0.33% hits;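 active = activation above the run's mean compound activation plus 3 SD, cut at about 16% in these data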;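 note: peak over basal fluorescence ratio within a 140 s kinetic read after compound addition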
Numbers without * were called inactive; . = no result shown.

SMILES | CHO-K1 Ca antag | CHRM1 antagonist | M1 PAM parental | M1 ag parental | M1 PAM | CHRM1 agonist
CC(C)c1ccccc1OCCCN1CCCC1 | 16 | 42* | -21 | 0 | -26 | -10
CO/N=C/c1ccc(Sc2ccccc2)c([N+](=O)[O-])c1 | 25* | -3 | -6 | -1 | 8 | 0
CC(C(=O)c1ccc(Br)cc1)[n+]1cccc2ccccc21 (stereo not given) | -9 | 12 | 12 | 2 | -12 | -7
Cc1cc(/C=C2\C(=N)N3N=C(c4ccco4)SC3=NC2=O)c(C)n1Cc1ccccc1 | -7 | 52* | 0 | 8 | -21 | 42*
Cc1cnc(C(=O)OCC(=O)N2c3ccccc3NC(=O)C2(C)C)cn1 | -11 | -10 | 10 | 0 | 7 | -3
C=CCNC(=O)c1ccc(CN2CCC(Cc3ccccc3)CC2)cc1 | -15 | 74* | 23 | 1 | -28 | -9
CN1C(=O)C(CC(=O)Nc2ccc(F)cc2)N(NC(=O)c2cccc(F)c2)C1=S (stereo not given) | -4 | 50* | 12 | 2 | -9 | 0
CCN(CC)CCOC(=O)C1(c2ccccc2)CCCC1 | -7 | 100* | 16 | 3 | -24 | -9
CC(C)CN(C(=O)COc1ccc(Br)cc1C=O)C1CCS(=O)(=O)C1 (stereo not given) | -6 | -12 | 5 | 1 | 6 | -1
CCCN1CCN(C(=O)c2ccc(-c3ccc([N+](=O)[O-])cc3)o2)CC1 | -9 | 1 | -6 | 0 | -3 | -8
CC(Oc1ccccc1Cl)C(=O)Nc1ccc(S(=O)(=O)N2CCCC2)cc1 (stereo not given) | 0 | 91* | 13 | 4 | -27 | -3
COC(=O)c1ccc(CNC(=O)C2CCC(=O)N(CCCc3ccccc3)C2)cc1 (stereo not given) | -3 | -10 | 11 | 1 | 14 | -2
COc1ccc(N=Nc2ccc(O)c3ncccc23)cc1 | -4 | -12 | 5 | 5 | 18 | 6
O=C(COc1coc(CN2CCc3ccccc32)cc1=O)Nc1cccc(F)c1 | -3 | -4 | -2 | 0 | 1 | -2
COc1ccc2c(c1)c(=O)c(C(=O)c1ccccc1)cn2Cc1ccccc1 | 3 | -1 | -10 | 0 | 2 | -1
OC(c1cc(F)cc(Cl)c1)c1ncc(-c2ccc3ccccc3c2)[nH]1 (stereo not given) | -2 | -2 | 7 | 4 | 0 | 11
Cc1cc(=O)[nH]c(-c2ccccc2OC(F)(F)F)n1 | -2 | -11 | 14 | 18* | 11 | 6
Cc1ccnc2nc(C(=O)OCC(=O)NC3CCC(C)CC3)nn12 (stereo not given) | -7 | -13 | 3 | 0 | 8 | -4
CCn1nnc(NC(=O)COc2ccc([N+](=O)[O-])cc2)n1 | -3 | -8 | 7 | 0 | 5 | -3
COc1ccccc1C(=O)NCC(=O)N1CCN(C/C=C/c2ccccc2)CC1 | -12 | -2 | 8 | 0 | 1 | 22*
CCc1nc2c(OCc3ccc(F)c(F)c3)cccn2c1N(C)C(=O)C1CC1 | 6 | 25* | -2 | 0 | -10 | -9
CCOc1ncccc1C(=O)NNC(=O)c1cccc(S(=O)(=O)N2CCOCC2)c1 | -4 | -4 | -3 | 0 | 2 | -4
NC(=O)c1ccsc1NC(=O)CN1CCN(S(=O)(=O)c2ccccc2C(F)(F)F)CC1 | -14 | 24 | 13 | 16* | -15 | 4
COc1ccc(NC(=O)[C@@H]2[C@@H]3C(=O)N(C4CCCCC4)C(=O)[C@@H]3C3c4ccccc4C=CN32)cc1 (stereo not given in full) | 6 | 25* | 10 | 0 | -16 | 65*
NCCOc1ccc(C23CC4CC(CC(C4)C2)C3)cc1 | -6 | -2 | 25 | 17* | 17 | 12
SMILES | CHO-K1 Ca antag | CHRM1 antagonist | M1 PAM parental | M1 ag parental | M1 PAM | CHRM1 agonist
CC1(C(=O)OCC(=O)NCc2ccc(Cl)cc2)CC1(Cl)Cl (stereo not given) | -10 | -15 | 16 | 0 | 5 | -2
Cc1ccc(C=Nc2cc([N+](=O)[O-])ccc2C)s1 | 24* | 3 | -15 | 0 | 2 | -5
CCOc1ccc(-n2c(=O)[nH]cc(C(=O)Nc3ccc(OC)c(OC)c3)c2=O)cc1 | -15 | -11 | -11 | 0 | 6 | 4
c1cnc2ccc(-n3ccnc3)cc2c1 | 13 | 6 | 6 | 0 | 1 | -6
CCCC(=O)NC(=S)Nc1ccc(N2CCN(C(=O)c3cccs3)CC2)cc1 | 14 | 27 | -12 | 15* | -9 | 3
COCC1CCN(C(=O)c2cc(COc3ccc(F)cc3Cl)on2)C1 (stereo not given) | -16 | -14 | 7 | 1 | 1 | -5
COc1ccc(NC(=O)CSc2nnc(-c3ccncc3)n2C)cc1 | -2 | -2 | 0 | 0 | 0 | -6
COc1ccc(CN(C)CC(O)COC(c2ccccc2)c2ccccc2)c(OC)c1OC (stereo not given) | -3 | 20 | 0 | 28* | -23 | -10
CC(C)c1cc(CNC(=O)c2cc(COc3cncc(Cl)c3)on2)on1 | 11 | -4 | -12 | 16* | 7 | -2
CCCc1cnc(Nc2nc(C(N)Cc3ccc(C(F)(F)F)cc3)cs2)nc1 (stereo not given) | 12 | 14 | 18 | 10 | 4 | 18*
CN(CC(=O)NCC(=O)Nc1ccc(F)cc1)CC(=O)Nc1ccc(Cl)c(C(F)(F)F)c1 | -8 | 8 | 3 | 2 | 0 | -1
S=c1nc(-c2csc3c2CCCC3)[nH][nH]1 | -18 | -9 | 24 | 0 | 7 | -5
NC(=NC(=O)c1ccc(Cl)cc1)N1N=CCC1c1ccccc1 (stereo not given) | 25* | 5 | -9 | -1 | 8 | 2
CCCCCCCCCCCCCCCC[n+]1cccc2ccccc21 | 12 | 47* | -1 | -1 | -25 | -13
Cc1cc(F)ccc1NCc1ccc([N+](=O)[O-])cc1 | -9 | 8 | 2 | 21* | -4 | -15
